According to the supplement of paper PMC10849652:
About 7,900 targets were measured; listed, in parts, are those with a hit and a random draw of the rest. About 0.6% of all pairs of compound and target were hits.

Tests used:
Assay in all cases: log2 fold change, soluble protein after heating vs DMSO (PISA); higher = thermal stabilisation; K562 cells, 10 uM, 30 min; active = over 0.2 and 3.5 SD of the protein, either way, in both replicates (recomputed)
[1] = compound: C1=CC=C(C=C1)[C@H](COC2=CC3=C(C=C2)NC(=O)N3)NC(=O)C4=CC=CN(C4=O)CC5=CC(=C(C=C5)F)F
How it was run: (§1)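 Soluble protein was defined as the supernatant after 21,000xg for 90 min. It came from K562 cells at 2×10^6 cells/mL given 10 μM compound for 30 min, heated in aliquots for 3 min across 48°C-58°C, pooled, and extracted in PBS with 0.5% NP-40 at 4°C, and was quantified by TMTpro 16plex LC-MS/MS with equalised channel sums. Thermal stability against control samples, from duplicates, is reported as log2 fold change.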

[2] = compound: CC1=C(SC2=C1C(=N[C@H](C3=NN=C(N32)C)CC(=O)N)C4=CC=C(C=C4)Cl)C
How it was run: as §1

[3] = compound: CC1=C2C(=CC=C1)N=C(N(C2=O)C3=CC=CC=C3C)CN4C=NC5=C(N=CN=C54)N
How it was run: as §1

[4] = compound: Cc1sc2c(c1C)C(c1ccc(Cl)cc1)=N[C@@H](CC(=O)OC(C)(C)C)c1nnc(C)n1-2
How it was run: as §1

[5] = compound: c1ccc([C@@H]2C[C@H]2NC2CCNCC2)cc1
How it was run: as §1

Measured: log2 fold change

MARK2 (UniProt E9PC69)
inactive: [1] -0.029 | [2] 0.038 | [3] 0.174 | [4] 0.126 | [5] -0.052

IPO7 (UniProt O95373)
inactive: [1] -0.082 | [2] 0.031 | [3] 0.069 | [4] -0.025 | [5] 0.003

MEAK7 (UniProt Q6P9B6)
inactive: [1] -0.009 | [2] 0.051 | [3] 0.042 | [4] -0.009 | [5] -0.048

MAGI1 (UniProt Q96QZ7)
inactive: [1] 0.025 | [2] -0.026 | [3] -0.005 | [4] 0.054 | [5] -0.016

MFGE8 (UniProt Q08431)
inactive: [1] 0.005 | [2] -0.051 | [3] -0.091 | [4] -0.068 | [5] -0.129

MFN1 (UniProt Q8IWA4)
Sequence of UniProt Q8IWA4 (Q8IWA4 whole entry, looked up): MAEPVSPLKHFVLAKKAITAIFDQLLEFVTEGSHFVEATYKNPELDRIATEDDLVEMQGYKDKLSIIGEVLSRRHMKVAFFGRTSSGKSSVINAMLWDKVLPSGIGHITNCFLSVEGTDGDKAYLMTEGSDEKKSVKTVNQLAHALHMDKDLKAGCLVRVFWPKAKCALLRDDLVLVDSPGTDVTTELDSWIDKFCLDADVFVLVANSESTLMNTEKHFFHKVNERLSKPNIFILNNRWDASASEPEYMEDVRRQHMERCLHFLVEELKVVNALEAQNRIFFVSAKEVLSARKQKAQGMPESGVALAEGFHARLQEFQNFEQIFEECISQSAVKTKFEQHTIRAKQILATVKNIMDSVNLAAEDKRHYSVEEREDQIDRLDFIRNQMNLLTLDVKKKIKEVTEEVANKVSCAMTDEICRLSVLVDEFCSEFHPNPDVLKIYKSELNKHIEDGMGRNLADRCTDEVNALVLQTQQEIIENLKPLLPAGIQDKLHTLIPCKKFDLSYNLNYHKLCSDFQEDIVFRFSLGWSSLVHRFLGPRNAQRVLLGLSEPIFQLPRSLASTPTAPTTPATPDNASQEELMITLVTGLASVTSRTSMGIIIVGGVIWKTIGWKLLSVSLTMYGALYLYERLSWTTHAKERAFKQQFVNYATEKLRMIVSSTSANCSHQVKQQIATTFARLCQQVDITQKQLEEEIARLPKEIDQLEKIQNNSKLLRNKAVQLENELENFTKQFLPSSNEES
inactive: [1] 0.058 | [2] 0.042 | [3] 0.05 | [4] 0.07 | [5] -0.01

KLHL18 (UniProt O94889)
inactive: [1] 0.014 | [2] 0.101 | [3] 0.135 | [4] 0.017 | [5] -0.021

MGST3 (UniProt O14880)
Sequence of UniProt O14880 (O14880 whole entry, looked up): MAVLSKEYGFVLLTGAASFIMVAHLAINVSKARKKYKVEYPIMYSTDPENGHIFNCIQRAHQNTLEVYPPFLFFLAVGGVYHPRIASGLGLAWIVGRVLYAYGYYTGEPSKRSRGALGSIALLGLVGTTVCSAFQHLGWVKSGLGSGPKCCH
inactive: [1] 0.046 | [2] 0.032 | [3] 0.005 | [4] 0.006 | [5] 0.054

LAMP2 (UniProt P13473)
Sequence of UniProt P13473 (P13473 whole entry, looked up): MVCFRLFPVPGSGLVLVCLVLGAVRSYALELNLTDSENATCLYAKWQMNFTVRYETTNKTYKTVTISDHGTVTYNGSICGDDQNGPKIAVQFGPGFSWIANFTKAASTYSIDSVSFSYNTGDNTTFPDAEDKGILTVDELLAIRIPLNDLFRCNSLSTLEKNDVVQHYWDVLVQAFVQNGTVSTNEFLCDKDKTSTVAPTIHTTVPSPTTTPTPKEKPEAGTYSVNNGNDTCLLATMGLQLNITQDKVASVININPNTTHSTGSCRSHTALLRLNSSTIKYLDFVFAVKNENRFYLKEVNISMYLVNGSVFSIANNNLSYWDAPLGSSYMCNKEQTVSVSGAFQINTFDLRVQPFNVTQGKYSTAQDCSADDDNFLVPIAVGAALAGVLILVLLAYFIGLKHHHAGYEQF
inactive: [1] 0.022 | [2] -0.006 | [3] -0.041 | [4] -0.078 | [5] 0.074

MAPK14 (UniProt Q16539)
inactive: [1] -0.01 | [2] 0.153 | [3] 0.061 | [4] -0.03 | [5] -0.089

LIAS (UniProt O43766)
Sequence of UniProt O43766 (O43766 whole entry, looked up): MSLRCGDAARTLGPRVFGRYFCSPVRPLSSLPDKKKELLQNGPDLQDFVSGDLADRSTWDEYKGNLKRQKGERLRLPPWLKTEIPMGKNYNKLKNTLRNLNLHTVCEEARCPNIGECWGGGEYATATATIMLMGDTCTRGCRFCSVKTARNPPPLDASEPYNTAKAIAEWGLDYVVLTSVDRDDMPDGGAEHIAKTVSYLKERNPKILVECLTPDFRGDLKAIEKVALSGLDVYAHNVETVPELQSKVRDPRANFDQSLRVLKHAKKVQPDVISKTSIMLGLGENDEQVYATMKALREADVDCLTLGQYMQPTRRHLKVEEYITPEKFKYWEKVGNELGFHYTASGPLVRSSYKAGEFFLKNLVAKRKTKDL
inactive: [1] 0.001 | [2] -0.042 | [3] 0.008 | [4] 0.049 | [5] 0.05

ILVBL (UniProt A1L0T0)
active: [2] 0.371
inactive: [1] -0.016 | [3] 0.075 | [4] -0.067 | [5] -0.127

MCUR1 (UniProt Q96AQ8)
inactive: [1] -0.02 | [2] 0.018 | [3] 0.007 | [4] -0.008 | [5] -0.023

KIF2C (UniProt Q99661)
Sequence of UniProt Q99661 (Q99661 whole entry, looked up): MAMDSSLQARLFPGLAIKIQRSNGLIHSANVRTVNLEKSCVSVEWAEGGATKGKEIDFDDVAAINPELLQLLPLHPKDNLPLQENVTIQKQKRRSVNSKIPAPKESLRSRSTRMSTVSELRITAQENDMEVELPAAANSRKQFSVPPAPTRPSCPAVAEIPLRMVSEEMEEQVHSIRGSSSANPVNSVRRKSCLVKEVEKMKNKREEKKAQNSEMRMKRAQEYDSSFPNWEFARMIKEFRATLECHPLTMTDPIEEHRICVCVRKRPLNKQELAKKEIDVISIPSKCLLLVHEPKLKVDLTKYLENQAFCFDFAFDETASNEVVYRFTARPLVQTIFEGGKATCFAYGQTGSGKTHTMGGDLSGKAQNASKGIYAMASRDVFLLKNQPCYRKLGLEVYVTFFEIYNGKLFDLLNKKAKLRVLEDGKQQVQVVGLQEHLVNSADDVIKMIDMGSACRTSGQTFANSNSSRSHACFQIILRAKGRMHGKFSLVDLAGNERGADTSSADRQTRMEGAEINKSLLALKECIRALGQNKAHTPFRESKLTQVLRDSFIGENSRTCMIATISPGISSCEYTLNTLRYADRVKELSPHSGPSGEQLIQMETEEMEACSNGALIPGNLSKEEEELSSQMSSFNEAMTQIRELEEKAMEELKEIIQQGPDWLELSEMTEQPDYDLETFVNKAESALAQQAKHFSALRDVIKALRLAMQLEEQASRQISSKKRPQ
inactive: [1] -0.062 | [2] -0.021 | [3] 0.094 | [4] 0.002 | [5] -0.029

KEL (UniProt P23276)
inactive: [1] -0.067 | [2] 0.003 | [3] 0.017 | [4] 0.019 | [5] 0.067

MAST4 (UniProt O15021)
inactive: [1] -0.081 | [2] 0.037 | [3] 0.061 | [4] -0.002 | [5] -0.041

MICU2 (UniProt Q8IYU8)
inactive: [1] 0.013 | [2] -0.037 | [3] -0.123 | [4] -0.029 | [5] 0.021

MED16 (UniProt Q9Y2X0)
Sequence of UniProt Q9Y2X0 (Q9Y2X0 whole entry, looked up): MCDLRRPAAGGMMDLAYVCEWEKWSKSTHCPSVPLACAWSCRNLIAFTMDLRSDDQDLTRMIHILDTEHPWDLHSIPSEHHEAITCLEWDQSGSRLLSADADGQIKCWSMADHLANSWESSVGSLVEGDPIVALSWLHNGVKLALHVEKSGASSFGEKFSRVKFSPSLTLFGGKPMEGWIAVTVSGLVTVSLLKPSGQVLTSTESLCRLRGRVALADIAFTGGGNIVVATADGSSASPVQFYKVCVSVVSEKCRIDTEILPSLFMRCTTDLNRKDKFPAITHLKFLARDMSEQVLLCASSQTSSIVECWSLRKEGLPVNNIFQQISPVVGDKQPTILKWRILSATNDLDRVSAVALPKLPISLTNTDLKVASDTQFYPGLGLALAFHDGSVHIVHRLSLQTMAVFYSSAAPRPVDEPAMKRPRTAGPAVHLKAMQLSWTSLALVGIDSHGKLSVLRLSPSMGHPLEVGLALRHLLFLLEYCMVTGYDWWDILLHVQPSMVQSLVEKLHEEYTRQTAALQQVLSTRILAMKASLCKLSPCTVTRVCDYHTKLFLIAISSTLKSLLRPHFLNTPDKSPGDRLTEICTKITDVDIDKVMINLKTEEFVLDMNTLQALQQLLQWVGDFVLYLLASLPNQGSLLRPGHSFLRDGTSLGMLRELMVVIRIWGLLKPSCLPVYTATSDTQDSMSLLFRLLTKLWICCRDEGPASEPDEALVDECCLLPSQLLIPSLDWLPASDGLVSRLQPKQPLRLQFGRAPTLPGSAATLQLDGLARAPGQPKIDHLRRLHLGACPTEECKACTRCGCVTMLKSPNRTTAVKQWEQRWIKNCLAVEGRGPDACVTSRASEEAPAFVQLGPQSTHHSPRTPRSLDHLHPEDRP
inactive: [1] -0.048 | [2] 0.012 | [3] 0.043 | [4] 0.093 | [5] 0.019

LARP1 (UniProt Q6PKG0)
inactive: [1] 0.002 | [2] -0.046 | [3] -0.046 | [4] 0.151 | [5] -0.002

MAP4K2 (UniProt Q12851)
Sequence of UniProt Q12851 (Q12851 whole entry, looked up): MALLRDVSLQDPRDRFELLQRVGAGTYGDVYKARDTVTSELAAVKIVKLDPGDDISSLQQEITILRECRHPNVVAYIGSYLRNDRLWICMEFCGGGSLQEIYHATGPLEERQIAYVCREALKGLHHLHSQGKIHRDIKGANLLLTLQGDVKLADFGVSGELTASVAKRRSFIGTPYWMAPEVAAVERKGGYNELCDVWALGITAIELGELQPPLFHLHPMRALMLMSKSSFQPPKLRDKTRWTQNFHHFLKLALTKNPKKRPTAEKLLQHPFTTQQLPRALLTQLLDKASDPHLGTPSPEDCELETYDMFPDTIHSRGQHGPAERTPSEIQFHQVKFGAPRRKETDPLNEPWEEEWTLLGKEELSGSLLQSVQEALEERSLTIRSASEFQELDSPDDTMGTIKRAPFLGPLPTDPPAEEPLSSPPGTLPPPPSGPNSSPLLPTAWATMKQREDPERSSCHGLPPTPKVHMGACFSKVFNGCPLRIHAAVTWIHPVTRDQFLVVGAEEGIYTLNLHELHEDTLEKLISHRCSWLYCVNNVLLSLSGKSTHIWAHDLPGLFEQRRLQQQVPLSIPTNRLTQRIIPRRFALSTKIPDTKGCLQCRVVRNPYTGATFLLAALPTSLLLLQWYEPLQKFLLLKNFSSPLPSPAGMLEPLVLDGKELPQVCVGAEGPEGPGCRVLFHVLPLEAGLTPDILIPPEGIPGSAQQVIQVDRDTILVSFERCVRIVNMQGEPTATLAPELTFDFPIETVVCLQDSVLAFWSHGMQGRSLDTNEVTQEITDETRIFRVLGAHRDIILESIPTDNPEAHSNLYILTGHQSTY
inactive: [1] -0.08 | [2] 0.063 | [4] -0.057 | [5] 0

KIF13A isoform 4 (UniProt Q9H1H9)
inactive: [2] 0.031 | [5] -0.367

IGFBP3 isoform 2 (UniProt P17936)
inactive: [2] -0.081 | [3] 0.034 | [4] -0.083 | [5] 0.057

MED17 (UniProt Q9NVC6)
inactive: [2] -0.031 | [3] 0.038 | [4] 0.032 | [5] -0.011

ITGA2B (UniProt P08514)
inactive: [2] 0.022 | [3] 0.112 | [4] 0.029 | [5] -0.043

MCM10 (UniProt Q7L590)
Sequence of UniProt Q7L590 (Q7L590 whole entry, looked up): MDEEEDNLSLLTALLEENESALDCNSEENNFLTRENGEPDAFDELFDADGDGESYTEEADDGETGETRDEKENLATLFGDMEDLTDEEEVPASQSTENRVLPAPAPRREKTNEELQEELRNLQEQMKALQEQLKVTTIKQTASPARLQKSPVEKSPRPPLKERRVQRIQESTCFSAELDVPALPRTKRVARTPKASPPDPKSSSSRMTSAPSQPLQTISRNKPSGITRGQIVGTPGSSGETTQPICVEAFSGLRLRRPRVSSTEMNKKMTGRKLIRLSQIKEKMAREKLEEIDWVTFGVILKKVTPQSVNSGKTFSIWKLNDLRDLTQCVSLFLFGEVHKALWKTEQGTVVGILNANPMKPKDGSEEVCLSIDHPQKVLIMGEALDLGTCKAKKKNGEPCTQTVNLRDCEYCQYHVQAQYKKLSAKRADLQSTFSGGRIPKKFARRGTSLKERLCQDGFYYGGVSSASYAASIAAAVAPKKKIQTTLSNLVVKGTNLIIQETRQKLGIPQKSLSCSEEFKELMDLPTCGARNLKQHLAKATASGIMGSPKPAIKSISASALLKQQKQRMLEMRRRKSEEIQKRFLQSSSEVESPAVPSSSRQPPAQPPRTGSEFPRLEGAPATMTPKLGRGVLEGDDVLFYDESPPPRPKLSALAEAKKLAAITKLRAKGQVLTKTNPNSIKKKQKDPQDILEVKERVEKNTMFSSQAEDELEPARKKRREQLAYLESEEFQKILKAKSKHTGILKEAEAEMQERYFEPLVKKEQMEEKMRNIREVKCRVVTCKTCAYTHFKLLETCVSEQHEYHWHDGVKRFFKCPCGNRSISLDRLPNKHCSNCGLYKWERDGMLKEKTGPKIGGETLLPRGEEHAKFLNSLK
inactive: [1] -0.04 | [3] 0.204 | [4] 0.032

INTS5 (UniProt Q6P9B9)
inactive: [1] -0.091 | [3] 0.052 | [4] 0.065
